From the supplement of paper PMC8726507

Each compound was assayed on Plasmodium falciparum NF54-HGL (transmission to Anopheles stephensi) (assay: percentage of barcode signal found in uninfected mosquitoes (transmission-blocking activity); higher = stronger blocking of transmission to mosquito, active = 80 or more). Settings: 10 µM; gametocyte preincubation time 24 h; readout time post-feed 8 days.
Protocol: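 The mixture was fed to Anopheles stephensi in 96-well plates as blood meals tagged with DNA-barcoded Asaia bacteria. Eight days later, mosquitoes were classed infected or uninfected by luminescence (mean + 5 SD of unfed controls). Barcodes were quantified by Luminex MagPlex-TAG in the pooled uninfected and infected Asaia cultures, background-corrected, and the score is % of barcode signal in uninfected mosquitoes = 100*Iu/(Iu+Ii).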

| Structure (SMILES) | percentage of barcode signal found in uninfected mosquitoes |
| --- | --- |
| O=C1Nc2ccc(Br)cc2C12NCCc1c2[nH]c2ccccc12 (configuration not stated) | 27.2% (inactive) |
| O=C(NCc1ccco1)N1CCN(Cc2ccc(Cl)s2)CC1 | 0.794% (inactive) |
| N=C(N)c1ccc(OCCCCCOc2ccc(C(=N)N)cc2)cc1 | 77.2% (inactive) |
| NS(=O)(=O)c1cncc(-c2ccc3nccc(-c4cn[nH]c4)c3n2)c1 | 78.5% (inactive) |
| c1ccc(-c2[nH]c3ccccc3c2C(c2ccccn2)N2CCCC2)cc1 (configuration not stated) | 82.6% (active) |
| Cc1cc(NC(=O)c2ccc(S(=O)(=O)N(Cc3ccccc3)C(C)C)cc2)no1 | 35.4% (inactive) |
| CC(C)c1ncc(-c2ccncc2)c([C@H]2CC[C@H](CNC(=O)c3cccnc3)CC2)n1 | 31.4% (inactive) |
| Cc1cc2nc(NC(=O)C(C)(C)C)nc(Cl)c2n1Cc1ccc(Cl)cc1 | 79.6% (inactive) |
| CC1=Nc2ccc(Cl)cc2C(O)(c2ccc(C)cc2)N1CCN1CCCCC1 (configuration not stated) | 83.9% (active) |
| COc1cc(C2=NCCN2)ccc1-n1cc(-c2cccc(C3=NCCN3)c2)nn1 | 46.2% (inactive) |
| CC(C)C(C(=O)Nc1ccc(S(=O)(=O)N(C)C)cc1)c1ccc(Cl)cc1 (configuration not stated) | 49.7% (inactive) |
| Cc1cccnc1NC(=O)c1cccc(OCc2c(C)noc2C)c1 | -2.5% (inactive) |
| O=C1N(Cc2cc3ccccc3s2)CC2CN(Cc3ccccc3)CCN12 (configuration not stated) | 58.1% (inactive) |
| Cc1cc(C(=O)Nc2cnn(Cc3ccc(Cl)cc3Cl)c2)no1 | 42.7% (inactive) |
| Cc1ccc(Oc2ccc(NC(=O)CNc3ccccc3N3CCCC3=O)cc2)cc1 | 53.3% (inactive) |
| Cc1nc(-c2cccc(NCc3ccccc3)c2)[nH]c1C | 2.32% (inactive) |
| O=C(COc1cccc(F)c1)Nc1nc(-c2ccccn2)cs1 | 38.7% (inactive) |
| COc1ccc(-c2cc(NC(=O)c3ccc(F)cc3Cl)ccc2OC)cc1 | -1.77% (inactive) |
| CO[C@@H](C(=O)N1Cc2[nH]nc(NC(=O)c3ccc(N4CCN(C)CC4)cc3)c2C1)c1ccccc1 | 68.7% (inactive) |
| FC(F)(F)c1cnc(Sc2nnc(-c3ccncc3)o2)c(Cl)c1 | 68.8% (inactive) |
| COC(=O)c1c(NC(=O)c2c(F)c(F)c(F)c(F)c2F)sc2c1CCCCC2 | 13.7% (inactive) |

Same assay, conditions: 20 µM; gametocyte preincubation time 24 h; readout time post-feed 8 days

| Structure (SMILES) | percentage of barcode signal found in uninfected mosquitoes |
| --- | --- |
| Nc1cccnc1Nc1ccc(Cl)cc1 | 54.5% (inactive) |
| NS(=O)(=O)c1cccc(-c2ccc3ncc(N4CCOCC4)nc3c2)c1 | 64.7% (inactive) |
| O=C(CN1CCOCC1)Nc1ccc2ncnc(Nc3ccc(OCc4cccc(F)c4)c(Cl)c3)c2c1 | 1.6% (inactive) |
| CC(C)(C)c1cc(C(=O)N2CCN(c3nccnc3C#N)CC2)n(Cc2ccccc2)n1 | 33.5% (inactive) |
| N=C(N)Nc1ccc(-c2ccc(-c3ccc(NC(=N)N)cc3Cl)o2)c(Cl)c1 | 39.3% (inactive) |
| CC(=O)Nc1ccc(-c2noc(CC3CCCN(Cc4cccc(F)c4C)C3)n2)cc1 (configuration not stated) | 0.0253% (inactive) |
| O=C(C1CCN(c2nnc(-n3cccc3)s2)CC1)N1CCC(Cc2ccccc2)CC1 | 28.5% (inactive) |
| COc1ccc(-c2cnc3cnc(-c4cccc(OC(C)C)c4)cn23)cc1 | -0.618% (inactive) |
| NCC(c1cccs1)S(=O)(=O)c1ccccc1 (configuration not stated) | 17.5% (inactive) |
| CC(C)(C)c1cnc(NC(=O)c2ccccc2O)s1 | 21.3% (inactive) |
| CS(=O)(=O)N1CCC(Cn2nc(Cc3cccc4ccccc34)c3c(N)ncnc32)CC1 | 28.2% (inactive) |
| c1cncc(NCc2ccc(-c3cc4ccncc4cc3OC3CCNCC3)s2)c1 | 99.4% (active) |
| CCCCS(=O)(=O)Nc1ccc2cnn(C)c2c1 | 4.19% (inactive) |
| CCCCOC(=O)Nc1cc2nc(C3CCCCC3)[nH]c2cc1N1CCCC1 | 33.9% (inactive) |
| O=C(Nc1nnc(S)s1)c1cc(Br)ccc1Cl | 18.9% (inactive) |
| COc1ccc(S(=O)(=O)Nc2ccc(CN3CCN(C(=O)c4cccc(C#N)c4)CC3)cc2)cc1 | 8.68% (inactive) |
